{"source": "PubChem BioAssay AID1259336", "about": "(Sattelle Laboratory, UCL Respiratory, Division of Medicine, …, 2017)", "note": "A number with no mark means an inactive call. Calls of active or inactive are those of the source. No stated cut-off is given here; in the data, active means log2 fold change growth below about -1.8; inactive means the rest.", "data": [{"assay": "C. elegans growth inhibition, whole organism, log2 fold change (AID 1259336);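 further: growth scored by imaging after five days at 20 °C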", "conditions": "anthelmintic screen, active compounds read low", "values": [{"smiles": "CN1CCCN([C@@H](c2ccccc2)c2ccc(Cl)cc2)CC1", "log2 fold change growth": 0.517}, {"smiles": "COc1ccc(C2(C(=O)Nc3ccc(Br)cc3)CCCC2)cc1", "log2 fold change growth": -0.749}, {"smiles": "O=C(c1ccc(F)cc1)N(CCNc1ccccc1)c1ccccc1", "log2 fold change growth": 0.348}, {"smiles": "CN1CCC(NCc2cccc(-c3ccc(S(=O)(=O)NCc4ccccc4)cc3)c2)CC1", "log2 fold change growth": 0.364}, {"smiles": "Cc1ccccc1CN1CCC(O)(c2ccc(Cl)c(C(F)(F)F)c2)CC1", "log2 fold change growth": 0.151}, {"smiles": "CC(C)(C)OC(=O)N1CCN(c2nccc(-c3ccc(-c4ccc(Cl)cc4)s3)n2)CC1", "log2 fold change growth": 0.151}, {"smiles": "COc1ccc2nc(C)cc(OCC(=O)Nc3ccccc3OC)c2c1", "log2 fold change growth": 0.165}, {"smiles": "COc1cc(Br)cc2cc(C(=O)Nc3cccc(C(F)(F)F)c3)c(=O)oc12", "log2 fold change growth": 0.421}, {"smiles": "Nc1nc(N)c2c3c(sc2n1)CN(Cc1ccccc1)CC3", "log2 fold change growth": 0.456}, {"smiles": "COc1cccc(-c2cc3c(Nc4cccnc4)nccc3[nH]2)c1", "log2 fold change growth": 0.319}, {"smiles": "c1cc(C2=NCCN2)cc(-c2cc(-c3ccc(C4=NCCN4)cc3)no2)c1", "log2 fold change growth": 0.193}, {"smiles": "Cc1cc(C)n2nc(C(=O)Nc3cc(C(F)(F)F)ccc3N3CCOCC3)nc2n1", "log2 fold change growth": 0.174}, {"smiles": "CCn1cnc2c(Nc3cc(F)cc(F)c3)nc(C#N)nc21", "log2 fold change growth": -0.053}, {"smiles": "Nc1ccc(C(=O)Nc2ccc(-c3nc4ccccc4o3)cc2)cc1", "log2 fold change growth": "-7.04 (active)"}, {"smiles": "NC[C@@H](c1cccs1)S(=O)(=O)c1ccccc1", "log2 fold change growth": 0.289}, {"smiles": "Clc1ccc(-n2cc(COc3ccnc4ccccc34)nn2)cc1", "log2 fold change growth": "-5.7 (active)"}, {"smiles": "CCOc1ccc2cc(-c3nn(C(C)(C)C)c(N)c3C(N)=O)cnc2c1", "log2 fold change growth": -0.647}, {"smiles": "Cc1ccc2c(c1C)NC(=O)[C@]21NN=C(c2ccccc2)S1", "log2 fold change growth": -0.355}, {"smiles": "CC(C)(C)n1nc(Cc2cccc3ccccc23)c2c(N)ncnc21", "log2 fold change growth": -0.527}, {"smiles": "O=C(NC1CC1)c1ccc(CSCc2ccccc2Cl)o1", "log2 fold change growth": 0.276}, {"smiles": "CCN(CC)CCCCCCNc1cc(OC)cc2c(C)ccnc12", "log2 fold change growth": -0.053}, {"smiles": "CCCn1c(NC(=O)c2ccc3ccccc3n2)nc2ccccc21", "log2 fold change growth": -0.0431}, {"smiles": "CNc1snc(C)c1C(=O)NCCOc1ccc(OC)cc1", "log2 fold change growth": -0.0598}, {"smiles": "O=C(NCc1ccco1)N1CCN(Cc2ccc(Cl)s2)CC1", "log2 fold change growth": 0.334}, {"smiles": "CC(C)=CCC/C(C)=C\\CNCCNC1C2CC3CC(C2)CC1C3", "note": "(centres undefined)", "log2 fold change growth": 0.423}, {"smiles": "Nc1ncnc2c1c(Cc1cccc3ccccc13)nn2CC1CCNCC1", "log2 fold change growth": -0.11}, {"smiles": "COc1ccc(-c2cnc3ccc(N4CCCC4)nn23)cc1OC", "log2 fold change growth": -0.625}, {"smiles": "Cc1cc(OCC(=O)NCc2ccccc2)c2cc(Br)ccc2n1", "log2 fold change growth": 0.232}, {"smiles": "Cc1cc(C)c2cc(C(=O)NC3CCCCCCC3)[nH]c2c1", "log2 fold change growth": -0.0221}, {"smiles": "N#Cc1nc(-c2ccccc2F)oc1NCCc1ccccc1", "log2 fold change growth": -0.468}, {"smiles": "CS(=O)(=O)N1CCC(CCn2nc(Cc3cccc4ccccc34)c3c(N)ncnc32)CC1", "log2 fold change growth": -1.16}, {"smiles": "COc1cc(C2=NCCN2)ccc1-c1cn(-c2cccc(C3=NCCN3)c2)nn1", "log2 fold change growth": -0.121}, {"smiles": "O=C(NCc1ccoc1)N1CCN(Cc2ccc3c(c2)OCO3)CC1", "log2 fold change growth": 0.212}, {"smiles": "CC(C)(C)n1nc(-c2ccccc2)c2c(N)ncnc21", "log2 fold change growth": -0.162}, {"smiles": "Cc1ccc(S(=O)(=O)N2CCN(C(=O)c3cc(-c4ccccc4)n[nH]3)CC2)cc1", "log2 fold change growth": -0.371}, {"smiles": "COc1ccc(S(=O)(=O)Nc2ccc(CN3CCN(C(=O)c4cccc(C#N)c4)CC3)cc2)cc1", "log2 fold change growth": 0.00585}, {"smiles": "COc1ccc(CN2CCOc3ccc([C@@](C)(O)CN(C)C)cc3C2)cc1C", "log2 fold change growth": 0.162}, {"smiles": "CC(C)(C)CN1C(=O)C(c2ccccc2)(c2ccccc2)N=C1N", "log2 fold change growth": "-5.48 (active)"}, {"smiles": "Clc1ccc(CCNc2cc(-c3ccccc3)nc3ncnn23)cc1", "log2 fold change growth": -0.81}]}]}
